# Test results: PubChem BioAssay (NCATS)
# Results filed as inconclusive are left out. Active and inactive are the calls of the source. Unless noted, the call rests on the fitted dose curve; in most records, active means well fitted curve in the direction sought with a large enough effect; inconclusive means small, poorly fitted or top-dose-only effect, or another doubt; inactive means no such curve, though single readings can be large; an effect the other way counts as inactive or inconclusive.
# Columns and labels:
# [1] = Quantitative High-Throughput drug screen in 47 multiple myeloma cell lines against the NCATS MIPE library collection: UTMC2_PLB cell viability assay (AID 1919868); conditions: CellTiter-Glo ATP luminescence, 48 h; viability (% of DMSO control): at 45.8 µM (top of the series) unless noted; further: nearly all actives have a fitted effect of over 55% in size; further: potency means the concentration at half of the fitted maximal effect;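 on viability (% of DMSO control): 100% = DMSO-only wells and 0% = media-only wells without cells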
# Procedure, shortened: (§1)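 Plated at 500 cells per well, myeloma lines received MIPE 4.0 compounds by pin tool. Following 48 h culture at 37 °C, CellTiter-Glo luminescence gave viability relative to DMSO and media-only controls.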
# [2] = Quantitative High-Throughput drug screen in 47 multiple myeloma cell lines against the NCATS MIPE library collection: PCM6_Riken cell viability assay (AID 1919870); further: nearly all actives have a fitted effect of over 30% in size; further: potency means the concentration at half of the fitted maximal effect
# Procedure, shortened: as §1
# [3] = Quantitative High-Throughput drug screen in 47 multiple myeloma cell lines against the NCATS MIPE library collection: OPM2_DSMZ cell viability assay (AID 1919872); further: nearly all actives have a fitted effect of over 30% in size; further: potency means the concentration at half of the fitted maximal effect
# Procedure, shortened: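 Approved and investigational drugs from MIPE 4.0 were added by pin tool to 500 cells per well. After 48 hours at 37C, ATP-based CellTiter-Glo luminescence indicated remaining viability.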
# [4] = Quantitative High-Throughput drug screen in 47 multiple myeloma cell lines against the NCATS MIPE library collection: KMS11_JCRBsus cell viability assay (AID 1919873); further: nearly all actives have a fitted effect of over 50% in size; further: potency means the concentration at half of the fitted maximal effect
# Procedure, shortened: as §1
# [5] = Quantitative High-Throughput drug screen in 47 multiple myeloma cell lines against the NCATS MIPE library collection: KMS28BM_JCRB cell viability assay (AID 1919874); further: nearly all actives have a fitted effect of over 35% in size; further: potency means the concentration at half of the fitted maximal effect
# Procedure, shortened: as §1
# [6] = qHTS for identification of novel therapeutic agents for treatment of microphthalmiaassociated transcription factor (MiT) renal cell carcinoma (RCC) (AID 1963991; calls by dose curve; further: potency means the concentration at half of the fitted maximal effect); conditions: CellTiter-Glo, 48 h; for z-score: stronger effect = lower value
# Procedure, shortened: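 Three TFE3-fusion RCC lines (UOK109, UOK124, UOK145), 500 cells/well in complete medium, were treated with MIPE 4.0 compounds for 48 hours at 37 C. Viability was by CellTiter-Glo luminescence, normalized to DMSO (100%) and empty wells (0%); curves fitted over 11 concentrations.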
# [7] = qHTS profiling for inhibitors of Plasmodium falciparum proliferation (AID 504749); further: potency means the concentration at half of the fitted maximal effect; nearly all actives have a fitted effect of over 60% in size; conditions: P. falciparum in erythrocytes, SYBR Green DNA, 72 h
# Procedure, shortened: (§2)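 Three-day growth assay of blood-stage parasites in erythrocytes (0.3% parasitemia, 2.5% hematocrit) at 37 C, 5% CO2, quantified by SYBR Green DNA staining after overnight detergent lysis.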
# 3D7 = assay: as above; conditions: P. falciparum in erythrocytes, SYBR Green DNA, 72 h; series mostly up to 28.7 µM
# Procedure, shortened: as §2
# 7G8 = assay: as above; conditions: P. falciparum in erythrocytes, SYBR Green DNA, 72 h; series mostly up to 28.7 µM
# Procedure, shortened: as §2
# AA1029 = assay: as above; conditions: P. falciparum in erythrocytes, SYBR Green DNA, 72 h; series mostly up to 28.7 µM
# Procedure, shortened: as §2
# AS120 = assay: as above; conditions: P. falciparum in erythrocytes, SYBR Green DNA, 72 h; series mostly up to 28.7 µM
# Procedure, shortened: as §2
# ATS189 = assay: as above; conditions: P. falciparum in erythrocytes, SYBR Green DNA, 72 h; series mostly up to 28.7 µM
# Procedure, shortened: as §2
# ATS95 = assay: as above; conditions: P. falciparum in erythrocytes, SYBR Green DNA, 72 h; series mostly up to 28.7 µM
# Procedure, shortened: as §2
# C2A = assay: as above; conditions: P. falciparum in erythrocytes, SYBR Green DNA, 72 h; series mostly up to 28.7 µM
# Procedure, shortened: as §2
# CP185 = assay: as above; conditions: P. falciparum in erythrocytes, SYBR Green DNA, 72 h; series mostly up to 28.7 µM
# Procedure, shortened: as §2
# CP192 = assay: as above; conditions: P. falciparum in erythrocytes, SYBR Green DNA, 72 h; series mostly up to 28.7 µM
# Procedure, shortened: as §2
# [8] = Quantitative High-Throughput drug screen in 47 multiple myeloma cell lines against the NCATS MIPE library collection: PE2_PLB cell viability assay (AID 1919869);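 further: 100% = DMSO-only wells and 0% = cell-free media-only wells; nearly all actives have a fitted effect of over 35% in size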
# Procedure, shortened: as §1
# [9] = Quantitative High-Throughput drug screen in 47 multiple myeloma cell lines against the NCATS MIPE library collection: RPMI8226_ATCC cell viability assay (AID 1919871); further: nearly all actives have a fitted effect of over 30% in size; further: potency means the concentration at half of the fitted maximal effect
# Procedure, shortened: as §1
# [10] = qHTS drug screen for cell cycle checkpoint inhibitors in PARPi-resistant BRCA-mutant ovarian cancer cell lines. (AID 1963452; calls by dose curve); conditions: PEO1/OlaR viability, CellTiter-Glo luminescence, 96 h, stronger effect = lower value
# Procedure, shortened: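 PEO1, PEO4 and PEO1/OlaR ovarian cancer cells, 600 per well, exposed 96 h at 37C to a dilution series. Viability read by CellTiter-Glo luminescence, normalized to DMSO and empty wells; activity summarized as Z-AUC.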
# CP191 = assay: qHTS profiling for inhibitors of Plasmodium falciparum proliferation (AID 504749); further: potency means the concentration at half of the fitted maximal effect; nearly all actives have a fitted effect of over 60% in size; conditions: P. falciparum in erythrocytes, SYBR Green DNA, 72 h; series mostly up to 28.7 µM
# Procedure, shortened: as §2
# [11] = TFE3-RCC UOK109 viability, measured here: UOK109 Z-AUC
# [12] = TFE3-RCC viability, measured here: UOK124 Z-AUC
# [13] = TFE3-RCC viability, measured here: UOK145 Z-AUC
# [14] = measured here: PEO1 parental Z-AUC
smiles,measurement,setting,value
CC[C@H]1CN2CCc3cc(OC)c(OC)cc3[C@H]2C[C@@H]1C[C@@H]1NCCc2cc(OC)c(OC)cc21,Potency,[1],187 nM (active)
same,Potency,[2],166 nM (active)
same,Potency,[3],418 nM (active)
same,Potency,[4],166 nM (active)
same,Potency,[5],235 nM (active)
same,Potency,"[6]; TFE3-RCC UOK109 viability, active = Z-AUC below -0.8 in all three lines",166 nM (active)
same,z-score,[6]; [11],-1.94
same,z-score,[6]; [12],-1.32
same,z-score,[6]; [13],-3.58
same,Potency,[7]; parasite line A,316 nM (active)
same,Potency,[7]; parasite line B,282 nM (active)
same,Potency,3D7,224 nM (active)
same,Potency,7G8,126 nM (active)
same,Potency,AA1029,316 nM (active)
same,Potency,AS120,316 nM (active)
same,Potency,ATS189,708 nM (active)
same,Potency,ATS95,282 nM (active)
same,Potency,C2A,224 nM (active)
same,Potency,CP185,316 nM (active)
same,Potency,CP192,536 nM (active)
COC(=O)C1=C(C)NC(C)=C(C(=O)OCCN2CCN(C(c3ccccc3)c3ccccc3)CC2)C1c1cccc([N+](=O)[O-])c1 (stereo not drawn),Potency,[8],inactive
same,Potency,[2],inactive
same,Potency,[9],inactive
same,Potency,[3],inactive
same,Potency,[4],inactive
same,Potency,[5],inactive
same,Z-AUC,[10],-0.27 (inactive)
same,Z-AUC,[10]; [14],-0.345
same,Z-AUC,[10]; measured here: PEO4 Z-AUC,0.196
same,z-score,[6]; [11],0.729
same,z-score,[6]; [12],0.516
same,z-score,[6]; [13],-0.011
same,Potency,[7]; parasite line A,3160 nM (active)
same,Potency,[7]; parasite line B,3980 nM (active)
same,Potency,7G8,1410 nM (active)
same,Potency,AA1029,2240 nM (active)
same,Potency,AS120,2000 nM (active)
same,Potency,ATS189,1580 nM (active)
same,Potency,ATS95,2510 nM (active)
same,Potency,C2A,3550 nM (active)
same,Potency,CP185,4470 nM (active)
same,Potency,CP191,3160 nM (active)
same,Potency,CP192,4780 nM (active)
CN(C1CCc2c(c3ccccc3n2CC(=O)O)C1)S(=O)(=O)c1ccc(F)cc1 (stereo not drawn),Potency,[8],inactive
same,Potency,[2],3720 nM (active)
same,Potency,[9],inactive
same,Potency,[3],inactive
same,Potency,[5],296 nM (active)
O=C(O)[C@H](Cc1c[nH]c2ccccc12)N1C(=O)c2ccccc2C1=O,viability (% of DMSO control),[1],115% [at 92.2 µM] (active)
same,Potency,[9],inactive
same,Potency,[3],inactive
same,Potency,[4],inactive
same,Potency,[5],inactive
same,Z-AUC,[10],1.05 (inactive)
same,Z-AUC,[10]; [14],0.982
same,Z-AUC,[10]; measured here: PEO4 Z-AUC,0.872
same,z-score,[6]; [11],0.59
same,z-score,[6]; [12],0.462
same,z-score,[6]; [13],0.777
COc1cc2c(NC3CCN(C(C)C)CC3)nc(C3CCCCC3)nc2cc1OCCCN1CCCC1,Potency,[1],13200 nM (active)
same,Potency,[9],6620 nM (active)
same,Potency,[3],7430 nM (active)
same,Potency,[4],8330 nM (active)
same,Potency,[5],14800 nM (active)
same,Z-AUC,[10],0.841 (inactive)
same,Z-AUC,[10]; [14],0.768
same,Z-AUC,[10]; measured here: PEO4 Z-AUC,0.938
COc1cccc(Nc2c(C(N)=O)cnc3c(C)cc(S(=O)(=O)c4cccc(C(=O)N(C)C)c4)cc23)c1,Potency,[8],inactive
same,Potency,[2],inactive
same,Potency,[9],inactive
same,Potency,[3],inactive
same,Potency,[5],inactive
same,Z-AUC,[10],-0.363 (inactive)
same,Z-AUC,[10]; [14],0.84
same,Z-AUC,[10]; measured here: PEO4 Z-AUC,0.84
same,z-score,[6]; [11],1.38
same,z-score,[6]; [12],0.911
same,z-score,[6]; [13],0.957
